This excerpt belongs to a sample that is enriched for hits.
ERK EGF inh = EGF-driven ERK pathway inhibition; HEK293-V1b, EGF-stimulated phospho-ERK AlphaScreen; Potency, µM (series often up to 11.5 µM), for the others: top-dose activity change, negative = inhibition, most hits filed as inhibitors; 0.41% of 130,000 active; active = well fitted inhibition curve with a large enough effect;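 also: plate controls were stimulated vehicle wells for no effect and unstimulated vehicle basal for full effect; nearly all actives have a fitted effect of over 55% in size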
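In this qHTS, HEK293 cells with stable type-1 vasopressin (V1b) receptor were exposed to compound at 37C for 30 min, stimulated 5 min with EGF at 25 nM, lysed, and probed for phospho-ERK by AlphaScreen.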
Starred values were filed as active, the others as inactive; [ ] = remark or other dose. Potency is read from the fitted curve at half-maximal effect.

For O=C1c2ccccc2-c2cccc(C(=O)N3CCCCC3)c21 the results were ERK EGF inh -3%[57.5 µM].
CN(C)c1ccnc(-c2cccc(NS(C)(=O)=O)c2)n1 was read as ERK EGF inh 16%.
Screening COC(=O)c1cccc(C23CC4(C2)[C@H](CN(Cc2cccnc2)[C@@H]4c2ccccc2)C3c2ccc(C(F)(F)F)cc2)c1 (some centres not stated) returned ERK EGF inh -4%.
For COc1ccc2c(c1)C(=O)[C@@H](OC(=O)NC1CCCC1)[C@H](c1ccc(OC)c(Br)c1)O2 the results were ERK EGF inh -5%.
Screening CN(C(=O)COC(=O)c1n[nH]c2ccccc12)c1ccccc1 returned ERK EGF inh -9%.
For OC(CNCCc1ccc(C(F)(F)F)cc1)COc1ccc2ccccc2c1 (configuration not stated) the results were ERK EGF inh 35µM*.
Screening COCCn1c(=O)c(-c2cc(F)cc(F)c2)nc2cnc(Oc3ccc(OC)cc3)nc21 returned ERK EGF inh 7%.
For OCC1OC([S-])[C@H](O)C(O)C1O.[Au+] (some centres not stated) the results were ERK EGF inh -14%.
CS(=O)(=O)N1CCC2(CC1)CN(Cc1ccc(C#N)cc1)C2 was read as ERK EGF inh 2%.
For COc1ccccc1NS(=O)(=O)c1ccc(N/N=C/c2c(C)nn(-c3ccccc3)c2N2CCCC2)c([N+](=O)[O-])c1 the results were ERK EGF inh 13µM*.
Cc1ccc(OCC(=O)NNC(=O)CSc2ncnc3sc(C)c(C)c23)cc1 was read as ERK EGF inh -1%.
Screening C=CC(C1=CC(=O)C(OC)=C(OC)C1=O)c1ccccc1 (configuration not stated) returned ERK EGF inh 35%.
Screening c1ccc(-n2nnnc2Sc2ncnc3sc4c(c23)CCCC4)cc1 returned ERK EGF inh 0%.
For Cc1c(Cl)cccc1NC(=S)N=Nc1c(O)n(CN2CCOCC2)c2ccccc12 the results were ERK EGF inh 5%.
For COc1ccc(C(=O)N2CCC3(CCCN(Cc4cc(C(F)(F)F)cc(C(F)(F)F)c4)C3)CC2)cc1 the results were ERK EGF inh 7%.
O=C1/C(=N\S(=O)(=O)c2cccs2)C([n+]2ccccc2)=C([O-])c2ccccc21 was read as ERK EGF inh 8%[57.5 µM].
CCOC(=O)C1=C(O)C(=O)N(c2ccc(S(N)(=O)=O)cc2)C1c1ccc([N+](=O)[O-])cc1 (configuration not stated) was read as ERK EGF inh 7%[57.5 µM].
O=C(c1ccc(CSc2nc3ccncc3[nH]2)cc1)N1CCN(c2cccc(Cl)c2)CC1 was read as ERK EGF inh 18µM*.
For C[C@@H](C1[C@@H](O)CC2C3C=CC4C[C@@H](O)CC[C@]4(C)[C@H]3CC[C@@]21C)[C@@H]1CCCCN1 (some centres not stated) the results were ERK EGF inh 3%.
For O=C1c2cccc3cccc(c23)N1Cc1ccc(F)cc1 the results were ERK EGF inh -3%.
`CC(C)Cn1nnnc1S(=O)(=O)Cc1ccccc1` gave ERK EGF inh -9%.
`C=C[C@@]1(C)CC(=O)[C@@]2(O)[C@@]3(C)[C@@H](O)CCC(C)(C)[C@@H]3[C@H](OC(=O)CCN(C)C)[C@H](OC(C)=O)[C@@]2(C)O1` gave ERK EGF inh -1%.
For Oc1ccc(/C=N/n2cnn(Cc3ccccc3Cl)c2=S)c(O)c1 the results were ERK EGF inh -8%.
Screening COc1ccc(C2CC(c3ccc(Br)cc3)=NN2C(=O)CSC2=NCCS2)cc1 (configuration not stated) returned ERK EGF inh -3%.
Screening Cc1cc(C)c(NC(=S)NCC2CCN(C(C)c3ccccc3)C2)c(C)c1 (configuration not stated) returned ERK EGF inh -7%[57.5 µM].
C=C[C@@H]1CN2CC[C@@H]1C[C@@H]2[C@@H](O)c1ccnc2ccc(OC)cc12 was read as ERK EGF inh -15%.
c1coc(CN(Cc2ccco2)c2ncnc3c2oc2ccccc23)c1 was read as ERK EGF inh 18µM*.
CCCCn1c(N)c(N(CC)C(=O)c2cccc(OC)c2)c(=O)[nH]c1=O was read as ERK EGF inh -2%.
CC(C)CN1CCC2(CC1)CCN(C(=O)c1csnn1)CC2 was read as ERK EGF inh 10%.
COc1ccccc1NC1=C(Cl)C(=O)N(c2ccccc2)C1=O was read as ERK EGF inh 4%.
Cn1c(=O)c2c(Nc3ccc(F)cc3)cc(=O)n(-c3ccccc3)c2n(C)c1=O was read as ERK EGF inh 2%[57.5 µM].
CS/C(=N\S(=O)(=O)c1cccs1)Nc1ccc(F)cc1 was read as ERK EGF inh -3%.
For COC(=O)[C@@H]1C[C@@]2(O)[C@@H](O)[C@@H](O)[C@@H](O)C[C@H]2N1CC1CC1 the results were ERK EGF inh -3%.
Screening CCCC(CCC)=NNc1ccc(S(=O)(=O)Nc2ccccc2OC)cc1[N+](=O)[O-] returned ERK EGF inh 14µM*.
`O=[N+]([O-])c1ccc(-c2cn3nc(-c4ccccc4)c(-c4ccccc4)nc3n2)cc1` gave ERK EGF inh -5%[57.5 µM].
`Cc1ccc(C2=NOC(=O)/C2=C\C=C\c2ccccc2)cc1` gave ERK EGF inh 32µM*.
`CCc1cccc(Nc2cc(C)nc3ncnn23)c1` gave ERK EGF inh -6%.
CCOc1ccc2c(c1)-c1c(ssc1=S)C(C)(C)N2C(=O)CSC1=NCCS1 was read as ERK EGF inh 18µM*.
COc1ccc(-n2c(=O)c(CCc3ccccc3)nc3cnc(N(C)C)nc32)cc1 was read as ERK EGF inh 4%.
Screening COC(=O)N[C@@H](/C=C/c1ccccc1)C[N+](=O)[O-] returned ERK EGF inh -4%.
Screening CS(=O)(=O)c1ccc(C(O)C(CO)NC(=O)C(Cl)Cl)cc1 (configuration not stated) returned ERK EGF inh 10%.
Cc1[nH]ccc(=O)c1OC1OC(CO)C(O)C(O)C1O (configuration not stated) was read as ERK EGF inh 3%.
`O=C(c1cnccn1)N1CCC[C@@]2(CCN(c3ccncc3)C2)C1` gave ERK EGF inh 3%.
Screening O=[N+]([O-])c1cccc(C(=S)N2CCN(c3ccccc3)CC2)c1 returned ERK EGF inh 6%.
`CC(C)C[C@@H](CC(=O)N[C@@H](CCC(=O)O)CC(=O)O)NC(=O)[C@@H]1CCCC[C@H]1NC(=O)C[C@H](CCCN)NC(=O)C[C@H](CO)NC(=O)[C@@H]1CNCC[C@H]1N` gave ERK EGF inh -6%.
For Cc1ccc(NC(=O)CC(=O)c2ccc([N+](=O)[O-])cc2)cc1S(=O)(=O)Nc1cccc(Cl)c1 the results were ERK EGF inh 18%.
For Cc1cc2ccccn2c1C(=O)c1cc([N+](=O)[O-])cc([N+](=O)[O-])c1 the results were ERK EGF inh 28µM*.
`COc1ccccc1N1CCN(/N=C/C=C\c2ccccc2[N+](=O)[O-])CC1` gave ERK EGF inh 25µM*.
For Cc1cc(-c2ccccc2)nc2cc(C(=O)NCCCn3ccnc3)nn12 the results were ERK EGF inh -2%.
O=C(NN1CCN(Cc2ccccc2Cl)CC1)c1ccc(Cl)cc1 was read as ERK EGF inh 7%.
COc1ccc(-n2nc([N+](=O)[O-])c(=NCCc3ccc(OC)c(OC)c3)n2O)cc1 was read as ERK EGF inh 0%.
COC(=O)[C@@]1(Cc2ccc(F)cc2)[C@H]2c3cc(C(=O)N(C)C)n(Cc4ccccc4)c3C[C@H]2CN1C(=O)c1ccccc1 was read as ERK EGF inh -1%.
